This passage reports composite z-score results from PubChem BioAssay.

Each structure is given as a SMILES string.

This assay in a line: binders of probe aFSTL3 on microarray, primary screen, stem cell growth factor project, biochemical, small-molecule microarray, fluorescence 635/667 (AID 1064).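 Further: measures binding of the biotinylated anti-FSTL3 antibody to printed compounds.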 As to conditions: higher = more signal.
As to `COCCOC(=O)N1C(=O)[C@@]2(c3cc(C#CCC(C(=O)OC)C(=O)OC)ccc31)[C@H](c1ccccc1OCCO)N1[C@H](c3ccccc3)[C@H](c3ccccc3)OC(=O)[C@H]1[C@@H]2C(N)=O`, the composite z-score is -0.0037. With `CC(C)NC(=O)[C@@H]1c2ccccc2C(=O)N(Cc2ccccc2Cl)[C@H]1c1ccc(CO)cc1`, the composite z-score was 0.717.

Molecule `COc1ccc(CCNC(=O)[C@@]2(c3ccc([N+](=O)[O-])cc3)CC(=O)N(CC34CC5CC(CC(C5)C3)C4)[C@@H]2c2ccc(CO)cc2)cc1` returned a composite z-score of 0.281. For `COc1ccc(CCNC(=O)[C@@H]2c3ccccc3C(=O)N(Cc3ccc(OC(F)(F)F)cc3)[C@H]2c2ccc(CO)cc2)cc1`, the composite z-score worked out at 0.111. In the case of `CCOC(=O)[C@H]1C[C@H]2O[C@@]23C[C@H]1C(=O)N1CCCC1[C@@H]3O[Si](C)(C)C(C)(C)C` (stereo partly specified), the composite z-score is -0.328. For `Cc1cc(C)cc(N2C(=O)CS(=O)(=O)C2c2cccc([N+](=O)[O-])c2)c1` (stereo unspecified) the value was 0.228; for `O=C(CS)NCCCCCCNC(=O)[C@H]1C[C@H]2C(=O)N3CCC[C@H]3C(=O)N2[C@H]1c1cccc(OCCO)c1`, 0.255; for `C=CC(COC(C)=O)NS(=O)(=O)c1ccc(Br)cc1` (stereo unspecified), -0.647. `CCCC[C@H]1OB(O)C[C@H]2C1=C(C)C[C@H]1C(=O)N(Cc3ccccc3)C(=O)[C@H]12` returned a composite z-score of -0.573. In the case of `O=C1OCCC/C=C\[C@H]2OC34C=CCN(Cn5nnc6ccccc65)C(=O)[C@H]3N(CCCCCO)C(=O)[C@@H]4C12` (stereo partly specified), the composite z-score amounted to 0.0227.

With `CC(C)C[C@@H]1NC(=O)[C@@H]2C[C@H](C(=O)NCCCCCC[N+](C)(C)C)[C@H](c3ccc(O)cc3)N2C1=O`, the composite z-score is -0.0515.
